Results on 48 compounds are retold here after PubChem BioAssay AID1986 (Sanford-Burnham Center for Chemical Genomics, 2009).

Values joined by “and” are separate entries in the source; they are usually repeats but may differ in a detail not shown here. Identical values can stand only once. About 890 (0.31%) of roughly 290,000 compounds were called active. This is one part of a sample in which actives are shown more often than they occur. Cut-off read from the data, not from the text of the source: active = inhibition mostly above about 52% (no sharp cut-off); inactive = mostly below about 76%.

The nature of this assay: cell-free HIV fusion peptide-binding blockers – biochemical, uHTS, fluorescence dequenching, primary screen (AID 1986). Conditions: 30 min, stronger effect = higher value.
Where [1] appears, read: measured here: repeat confirmation average inhibition, at 18.6 µM.

For orientation: inhibition means the change of the read-out against control, counted positive when it falls. Consider `O=C(/C=C/c1ccc([N+](=O)[O-])cc1)Nc1cccc(C(=O)Nc2ccccc2C(=O)O)c1`, for which, where the note is “at 20 µM”, the inhibition was 54.1% (active). Consider `Cc1nc(SCc2ccccc2)[nH]c(=O)c1CC(=O)OCC(C)C`, for which the inhibition (at 20 µM) is 0.8% (inactive).

For the compound `COCCCn1c(=O)/c(=C\c2cccc(OC)c2OC)s/c1=C(/C#N)C(=O)Nc1ccc(C(=O)O)cc1`, the inhibition was 54.1% (inactive) (at 20 µM) and 33.7% under setting [1]. The matching figures for `O=C1/C(=C/c2ccc(N3CCCC3)cc2)NC(=S)N1C1CC1`: 65.9% (active) and 83.2%. `COC(=O)Cn1c(=NC(=O)c2ccc(S(=O)(=O)N3CCc4ccccc4C3)cc2)sc2cc(OC)ccc21`: the inhibition (at 20 µM) is -1.3% (inactive). Same read-out and setting: the result for `CC(=O)N1CCC(=O)Nc2ccc([N+](=O)[O-])cc21` reads -0.3% (inactive); that for `CC(C)NC(=O)/C(C#N)=C\c1ccc(N(C)C)c(Br)c1`, 0.3% (inactive); that for `CN(CC(=O)Nc1ccc(C(N)=O)cc1)CC(=O)Nc1ccccc1Br`, 0.7% (inactive). In the case of `CCc1cc[n+](-c2nc3ccccc3nc2[N-]S(=O)(=O)c2ccc(Br)s2)cc1`, for the setting “at 20 µM”, the inhibition is 96.6% (active). Same read-out and setting: then `COc1ccc(Cl)cc1N=Cc1c(O)c2ccccc2oc1=O`, with 0.2% (inactive). Consider `C[n+]1ccc(/C=C/c2c[nH]c3ccccc23)cc1`, for which the inhibition (at 20 µM) is 82.6% (active). Same read-out and setting: then `COc1cccc(/C=c2\s/c(=C/C(=O)c3ccc(C)cc3)[nH]c2=O)c1OC`, with 4.7% (inactive); and `Nc1c(-c2cccc(Cl)c2)cnn1-c1ccccc1`, with -1.8% (inactive); and `Cc1nn(CC(=O)N2CCCC2)c(=O)c2nn(-c3ccccc3)c(C)c12`, with 0.3% (inactive). Same read-out and setting: the result for `CCCCCCCNC(=O)C1(CC2CC(c3ccc(Cl)cc3)=NO2)CCN(C(=O)OC(C)(C)C)CC1` (configuration not stated) reads 0.6% (inactive); that for `Cc1nc(NC(=O)/C=C/c2ccccc2)sc1C(=O)N1CCCCC1`, -0.3% (inactive); that for `Clc1ccccc1/C=N/NC1=Nc2cccc3cccc1c23`, 51.2% (active).

On to `C=CCN1C=CC(=C/C=C(/C#N)C(=O)OCC)C=C1`, for which the inhibition (at 20 µM) is -0.9% (inactive). Consider `Cc1ccc2c(c1C)NC(C(=O)O)C1CC=CC21` (configuration not stated), for which, where the note is “at 20 µM”, the inhibition was 43.9% (inactive). With `CC1=NN(c2nc(-c3ccccc3)cs2)C(=O)C1`, the inhibition (at 20 µM) is 47.5% (inactive).

Take `COc1ccc(NC(C)C(=O)Nc2ccc(C#N)cc2)cc1Cl` (configuration not stated): the inhibition (at 20 µM) was 0.7% (inactive).

For `Cc1c(N=C2N=C(NC(=O)c3cccs3)c3ccccc32)c(=O)n(-c2ccccc2)n1C`, for the setting “at 20 µM”, the inhibition was 75.3% (active). On to `COc1ccc(/C=C/C(=O)NC(=S)Nc2cc3oc4ccccc4c3cc2OC)cc1`, for which the inhibition (at 20 µM) is 1.6% (inactive).

With `O=C(NC1CC1)C1CCN(C2CCN(C(=O)Cc3ccc4c(c3)OCO4)CC2)CC1`, the inhibition (at 20 µM) was 0.5% (inactive). Still for that read-out and setting: then `Nc1ccc2nc3c(=O)n(C4CCCCC4)c(=O)[nH]c3nc2c1`, with 146% (inactive); and `COc1ccc2cc(CN(CC3CCCO3)S(=O)(=O)c3ccccc3)c(=O)[nH]c2c1` (configuration not stated), with 1.4% (inactive). As to `COc1cc(/C=C2/C(=O)NN(c3cccc(C)c3)C2=O)cc([N+](=O)[O-])c1O`, where the note is “at 20 µM”, the inhibition was 30.3% (inactive). Still for that read-out and setting: the result for `O=c1oc2c(O)c(O)cc3c(=O)oc4c(O)c(O)cc1c4c23` reads 54.2% (active). Regarding `Nc1ccc2c(c1)C/C(=C/c1ccco1)C2=O`, the inhibition (at 20 µM) is 73.6% (active). Turning to `CCOc1cc2c(cc1/C=C/C(=O)O)OC(C)C2` (configuration not stated), the inhibition (at 20 µM) is -2.8% (inactive). Still for that read-out and setting: the result for `COC(=O)c1nn(-c2ccc(OC)cc2)ccc1=O` reads -2.9% (inactive). In the case of `COc1cc(/C=C2\S/C(=N/S(=O)(=O)Cc3ccccc3)NC2=O)c([N+](=O)[O-])cc1OC`, the inhibition (at 20 µM) was 25.9% (inactive).

Regarding `O=c1cc2c(=O)oc3cc(O)c(O)oc3c2c(O)c1O`, under “at 20 µM”, the inhibition is 44.6% (inactive).

As for `COCCn1c(=NC(=O)CCS(=O)(=O)c2ccccc2)sc2c(OC)ccc(OC)c21`, the inhibition (at 20 µM) was 1.4% (inactive). Turning to `CCCC1Nc2ccc(C(=O)O)cc2C2C=CCC12` (configuration not stated), the inhibition (at 20 µM) is 49.7% (inactive). For `O=C1OC(c2cccs2)=N/C1=C/c1ccc(-c2cccc(C(=O)O)c2)o1`, the inhibition runs as follows: (at 20 µM) 53% (inactive); under setting [1], 13.5%. `CCNc1ccc(Br)cc(C(=O)/C=C/c2ccc(Cl)cc2Cl)c1=O`: the inhibition is 63.3% (inactive) (at 20 µM) and 13.7% under setting [1]. Take `O=c1c2[nH]c3cccc(Cl)c3c2ncn1Cc1ccncc1`: the inhibition (at 20 µM) was 0.2% (inactive). Still for that read-out and setting: then `COc1cc(CNCc2ccccc2Cl)ccc1OCC(=O)NC1CCCCC1`, with 0.7% (inactive); and `COc1ccc(Cc2nc3ccc(C(=O)N(C)CCc4cnn(C)c4)cc3o2)cc1OC`, with 0.7% (inactive). The same measure, in the same setting: the result for `CCOC(=O)N1CCN(C(=O)c2cc3c(=O)n4cccc(C)c4nc3s2)CC1` reads 1.5% (inactive); that for `CCOC(=O)c1nc2sc3c(c2c(=O)[nH]1)CCCC3`, 0.4% (inactive) and 2.4% (inactive). With `O=C(O)CCCCC1CCSS1` (configuration not stated), the inhibition (at 20 µM) was 63.2% (active). On the same count and under the same terms, the result for `CCOc1ccc2nc(NC(=O)CSc3ccc(Cl)cc3)sc2c1` reads -1.6% (inactive); that for `CC(NC(=O)c1ccc2c(c1)OCO2)c1ccccc1` (configuration not stated), 0.3% (inactive). Same read-out and setting: then `N#CC1(C#N)C(c2ccccc2)OC23CCCCCC2C1(C#N)C(=N)O3` (configuration not stated), with 10% (inactive).

Take `O=C(NC1CC2CCCC(C1)N2Cc1ccco1)NC12CC3CC(CC(C3)C1)C2` (configuration not stated): the inhibition (at 20 µM) was 0.1% (inactive).

For the compound `O=C(Nc1ccc(Cl)cc1F)C1CCN(S(=O)(=O)c2cccnc2)CC1`, for the setting “at 20 µM”, the inhibition is -1.9% (inactive).
